This note sets out measurements from PubChem BioAssay (Tox21).

Values joined by “and” are separate entries in the source; they are usually repeats but may differ in a detail not shown here. Equal values may be shown once. Results filed as inconclusive are left out. Some compounds were tested as several samples or in several runs, with calls that do not always agree. Active and inactive are the calls of the source. The call rests on the fitted dose curve; in most records, active means well fitted inhibition curve with a large enough effect in the repeat runs; inconclusive means weak or mixed curves; inactive means flat fitted curve, though single readings scatter.
On the % scale 0 is the no-effect control and ±100 the full control effect.

Luciferin 4-monooxygenase (Photinus pyralis), sequence (P08659 whole entry, looked up): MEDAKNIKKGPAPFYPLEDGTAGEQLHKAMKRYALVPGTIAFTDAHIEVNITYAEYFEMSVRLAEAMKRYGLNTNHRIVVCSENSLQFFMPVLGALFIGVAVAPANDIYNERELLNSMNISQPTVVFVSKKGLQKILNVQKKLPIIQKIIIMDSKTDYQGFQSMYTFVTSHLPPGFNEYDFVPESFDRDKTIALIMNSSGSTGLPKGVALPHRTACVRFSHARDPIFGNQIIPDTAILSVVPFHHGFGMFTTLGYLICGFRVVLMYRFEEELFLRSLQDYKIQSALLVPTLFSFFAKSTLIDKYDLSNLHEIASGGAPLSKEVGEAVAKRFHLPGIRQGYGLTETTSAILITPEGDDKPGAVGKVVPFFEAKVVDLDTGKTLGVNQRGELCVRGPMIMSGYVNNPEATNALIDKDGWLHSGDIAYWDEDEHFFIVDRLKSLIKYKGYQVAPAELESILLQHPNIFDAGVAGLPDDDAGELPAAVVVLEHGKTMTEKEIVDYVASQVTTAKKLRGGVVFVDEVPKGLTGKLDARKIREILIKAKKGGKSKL

This assay has as its target Luciferin 4-monooxygenase (Photinus pyralis) (UniProt P08659). As to the kind of experiment: qHTS assay to identify small molecule inhibitors of firefly luciferase (AID 1224835). Further: nearly all actives have a fitted effect of over 25% in size. To be noted: purified P. pyralis luciferase, luminescence inhibition; series mostly up to 115 µM; activity change, negative = inhibition: at the top concentration. The source says: U.S. Tox21 Program National Center for Advancing Translational Sciences [NCATS] NIH Chemical Genomics Center [NCGC] U.S. Environmental Protection Agency [EPA] National Institutes of Environmental Health Sciences [NIEHS] National Toxicology Program [NTP] U.S. Food and Drug Administration [FDA] Tox21 Assay Overview: Firefly (Photinus pyralis) luciferase is one of the most commonly used transcriptional reporters. Firefly luciferase reporter-gene assays are generally considered one of the most sensitive assay types (Wood, 1995; Wood, 1998). However, it was initially observed, in 1991, by Thompson et al., that compounds that resemble the substrates of firefly luciferase (FLuc) can act as competitive inhibitors of the enzyme, and that these compounds, upon interaction with luciferase in the cell, can actually stabilize the protein and increase its half-life. Previous profiling work by other groups to determine the prevalence of compounds that affect FLuc enzymatic activity (PubChem AID 411) identified that ~3% of the MLSMR library (then at ~72K) inhibited FLuc. […] Thus the Tox21 10K library is profiled for activity against FLuc using a biochemical assay of purified FLuc and KM concentrations of FLuc substrates (D-luciferin and ATP).
These assay plates were then treated with 23nL of compound or DMSO using a Kalypsys pin tool, which allows for delivery of a 6-point interplate titration of each compound to the assay plate (quantitative HTS.) 1 uL of firefly luciferase mix (containing 50 mM Tris acetate, pH 7.6, 0.04 uM P. pyralis luciferase, 0.01% Tween, 0.05% BSA and dH2O) was then delivered by FRD to each well. Luciferase activity was then measured using a ViewLux CCD imager.
(qHTS replaces the single test concentration by a dilution series.)
`COc1ccc2c(c1)c(CC(=O)OCC(=O)O)c(C)n2C(=O)c1ccc(Cl)cc1`: the “activity change, negative = inhibition” value was -4.76% [at 52.9 µM] (inactive).
Consider `CCOC(=O)C(=O)OCC`, for which the “activity change, negative = inhibition” value is 1.29% (inactive).
Regarding `CCCCCCOC(=O)CCCCC(=O)OCCCCCC`, the “activity change, negative = inhibition” value was -0.449% (inactive).
`N#Cc1ccc(C2CCCc3cncn32)cc1` (stereo not given): the “activity change, negative = inhibition” value was -1% [at 52.9 µM] (inactive).
In the case of `Cc1cc2c(cc1S(N)(=O)=O)S(=O)(=O)CCC2`, the “activity change, negative = inhibition” value was 5.87% [at 52.9 µM] (inactive).
As to `CCCCCCCCCCCCCC=O`, the activity change, negative = inhibition is 3.28% [at 10.5 µM] (inactive).
For the compound `Nc1cc(=O)[nH]c(N)n1`, the “activity change, negative = inhibition” value is -0.0071% [at 52.9 µM] (inactive).
Turning to `CCOC(=O)Nc1ccc(NCc2ccc(F)cc2)nc1N`, the “activity change, negative = inhibition” value is -7.91% [at 52.9 µM] (inactive).
Same read-out and setting: to `Cc1nc2c([nH]1)c(=O)n(C)c(=O)n2Cc1ccco1` belongs -1.57% [at 52.9 µM] (inactive); to `CN1CCC(=C2c3ccccc3CC(=O)c3sccc32)CC1`, -3.45% [at 52.9 µM] (inactive); to `CC(=O)c1ccccc1O`, 0.188% (inactive).
The same measure, in the same setting: as for `CC(=O)OCC(=O)[C@@]1(O)CC[C@H]2[C@@H]3CCC4=CC(=O)CC[C@]4(C)[C@H]3C(=O)C[C@@]21C`, the figure is -1.24% [at 52.9 µM] (inactive).
Still for that read-out and setting: as for `CC/C=C\CC/C=C/C(OCC)OCC`, the figure is -3.69% (inactive).
`Cc1c(NC(C)C)c(=O)n(-c2ccccc2)n1C`: the “activity change, negative = inhibition” value is 0.188% [at 52.9 µM] (inactive).
With `Cc1c(O)cccc1O`, the “activity change, negative = inhibition” value is 4.28% (inactive).
Regarding `CCCCCCCCCCCCN(CCCCCCCCCCCC)CCCCCCCCCCCC`, the “activity change, negative = inhibition” value was 4.08% (inactive).
For `CN(C)CCCNCCCN(C)C`, the “activity change, negative = inhibition” value was 2.34% (inactive).
Still for that read-out and setting: to `OC(CCN1CCCCC1)(c1ccccc1)C1CC2C=CC1C2` (stereo not given) belongs -0.328% [at 52.9 µM] (inactive); to `O=C1CCCN1C1CCCCC1`, 6.63% (inactive).
In the case of `C1CN(CCOCCN2CCOCC2)CCO1`, the “activity change, negative = inhibition” value was 2.97% (inactive).
On the same count and under the same terms, as for `Cn1c(N)c(N=O)c(=O)n(C)c1=O`, the figure is -3.94% (inactive).
For `CC(C)c1cc2c(cc1S(=O)(=O)O)[C@@]1(C)CCC[C@@](C)(C(=O)O)[C@@H]1CC2`, the “activity change, negative = inhibition” value was 2.12% [at 52.9 µM] (inactive).
For the compound `Cc1[nH]c(=O)c(C#N)cc1-c1ccc2nccn2c1`, the “activity change, negative = inhibition” value was -1.93% [at 52.9 µM] (inactive).
Take `N=C(N)c1ccc2cc(OC(=O)c3ccc(N=C(N)N)cc3)ccc2c1`: the “activity change, negative = inhibition” value was -4.58% [at 52.9 µM] (inactive).
Same read-out and setting: to `CC(C)CCCC(C)N` (stereo not given) belongs -0.832% [at 52.9 µM] (inactive); to `CC(=O)CC(C)(C)C1CCCCC1`, 3.02% (inactive); to `CCCCC(CC)COC(=O)c1ccccc1O` (stereo not given), 0.101% [at 52.9 µM] (inactive).
As for `CCCc1cc(C(N)=S)ccn1`, the “activity change, negative = inhibition” value is -0.245% [at 52.9 µM] (inactive).
Regarding `N=C(N)c1ccccc1`, the “activity change, negative = inhibition” value is 0.902% (inactive).
Take `CN1CCCC1`: the “activity change, negative = inhibition” value is 2.48% (inactive).
With `COC(=O)C1=C(C)NC(C)=C(C(=O)OC)C1c1ccccc1[N+](=O)[O-]`, the Potency is 40 µM (active) and inactive.
For `O=C(CCCN1CCN(c2ccccn2)CC1)c1ccc(F)cc1`, the “activity change, negative = inhibition” value is -2.4% [at 52.9 µM] (inactive).
As for `N[C@H](C(=O)O)c1ccc(O)cc1`, the activity change, negative = inhibition was -0.257% [at 23.6 µM] (inactive).
On to `CC/C=C\CC/C=C/CO`, for which the “activity change, negative = inhibition” value is 1.09% (inactive).
As to `CC(C)(C)c1ccc(O)c(O)c1`, the Potency is 32.8 µM (active) and 22.4 µM (active).
`CCN(CC)CCNC(=O)c1cc(S(C)(=O)=O)ccc1OC`: the “activity change, negative = inhibition” value is -0.627% [at 52.9 µM] (inactive).
Take `CC(=O)OCC(=O)[C@@]1(O)CCC2C3CCC4=CC(=O)CC[C@]4(C)C3[C@@H](O)C[C@@]21C` (stereo not given in full): the “activity change, negative = inhibition” value is 3.92% [at 52.9 µM] (inactive).
As to `CCN1CCC[C@H]1CNC(=O)c1c(O)c(Cl)cc(Cl)c1OC`, the “activity change, negative = inhibition” value was 0.944% [at 52.9 µM] (inactive).
The same measure, in the same setting: to `CCC(C)C1CCCCC1=O` (stereo not given) belongs 5.71% (inactive); to `c1ccc([C@H]2CN3CCSC3=N2)cc1`, -1.74% [at 52.9 µM] (inactive).
